# High-throughput results as filed in PubChem.
# Only some compounds are listed: those with a hit (about 5.7% of all), similar ones and a draw of the others.
# hcDAF-12 act: H. contortus DAF-12 nuclear receptor activators, primary screen, cell-based, luminescence, HEK293, lit1-tk-luc reporter; HEK293 hcDAF-12 lit1-tk-luc reporter; 0% DMSO, 100% Δ7-dafachronic acid; AID 652067, 2013; actives 1.4% (n = 370,000); activation, % at 6.8 µM;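 active means activation above the mean of all tested compounds plus 3 SD, cut at about 5.5% in these data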;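 further: 100% = response to 3 µM Δ7-dafachronic acid high control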
# ssDAF12 agonist: S. stercoralis DAF-12 nuclear receptor activators, primary screen, cell-based, luminescence, HEK293, GRIP1 co-expression, lit1-tk-luc. HEK293 ssDAF-12/GRIP1 lit1-tk-luc reporter; % of 3 µM dafachronic acid response. activation, % at 6.8 µM. actives 1% (n = 370,000). AID 652126, 2013;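 active means activation above the mean over all tested compounds plus 3 SD, cut at about 0.9% in these data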;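 further: 0% = DMSO-only wells and 100% = 3 µM delta7-dafachronic acid wells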
# hgDAF-12 ag: H. glycines DAF-12 receptor agonists, primary screen, cell-based, luminescence, HEK293, GAL4 fusion, UAS-luciferase; HEK293 GAL4-hgDAF12 UAS-luciferase reporter, agonist luminescence; normalized to butyrate control; actives 1.8% (n = 370,000); AID 687014, 2013; activation, % at 6.8 µM;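 active means activation above a cutoff set at the mean of all screened compounds plus 3 SD, cut at about 10% in these data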;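 further: 0% = DMSO wells and 100% = sodium butyrate wells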
# DAX1 inh-1: DAX1 (NR0B1) inhibitors, primary screen, cell-based, HEK293, Gal4-DAX1, luciferase luminescence; actives 0.99% (n = 340,000); HEK293 Gal4-DAX1 luciferase reporter; AID 504766, 2011; Nuclear receptor subfamily 0 group B member 1 (Homo sapiens), P51843; inhibition, % at 6.75 µM;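 active means inhibition above the mean over all tested compounds plus 3 SD, cut at about 4.2% in these data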;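 further: 0% = DAX1-transfected cells with DMSO and 100% = empty-vector control cells with DMSO; inhibition shows as a rise in luminescence from relieved DAX1 repression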
# AHR act: AHR activators, primary screen, cell-based, luminescence, luciferase reporter, human | actives 2.5% (n = 320,000) | Aryl hydrocarbon receptor (Homo sapiens), P35869 | AHR-responsive luciferase reporter cells | activation, % at 5 µM | AID 2796, 2010; in the data active means activation above about 47%;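 further: 0% = vehicle wells and 100% = reference agonist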
# DAX1 inh-2: DAX1 (NR0B1) inhibitors on StAR promoter, primary screen, cell-based, luminescence, SF-1 (NR5A1), full-length DAX-1. HEK293T StAR-luciferase reporter, SF-1/DAX-1 repression relief. inhibition, % at 6.8 µM. actives 1.1% (n = 370,000);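 active means inhibition above the mean over all tested compounds plus 3 SD, cut at about 3.6% in these data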;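 further: 0% = DAX-1 cells with DMSO and 100% = cells lacking DAX-1 with DMSO; higher inhibition means more luminescence from relief of DAX-1 repression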
# hgDAF12 ag: H. glycines DAF-12 receptor agonists, confirmation, cell-based, luminescence, HEK293, GAL4-LBD fusion; actives 80% (n = 3,300); AID 743050, 2013; shares compounds with hgDAF-12 ag; activation, % at 6.8 µM; HEK293 GAL4-hgDAF12 luciferase reporter, agonist mode; percent of butyrate response;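 active means mean activation over triplicate wells above the hit cutoff derived from the earlier primary screen, cut at about 11% in these data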;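 further: 0% = DMSO low control and 100% = 2 mM sodium butyrate high control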
# LXR ag 2: LXR agonists, Gal4 luciferase reporter, confirmation, counter-screen for hgDAF-12 agonist project, cell-based, luminescence, HEK293, H. glycines campaign | AID 743051, 2013 | 24 h | shares compounds with hgDAF-12 ag | activation, % at 6.8 µM | 3,300 tested, under 10 active;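 active means mean activation of the triplicate above a set limit carried over from the primary screen, none filed active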
# Target sequence (P55055 whole entry, looked up, the tested form may be a part): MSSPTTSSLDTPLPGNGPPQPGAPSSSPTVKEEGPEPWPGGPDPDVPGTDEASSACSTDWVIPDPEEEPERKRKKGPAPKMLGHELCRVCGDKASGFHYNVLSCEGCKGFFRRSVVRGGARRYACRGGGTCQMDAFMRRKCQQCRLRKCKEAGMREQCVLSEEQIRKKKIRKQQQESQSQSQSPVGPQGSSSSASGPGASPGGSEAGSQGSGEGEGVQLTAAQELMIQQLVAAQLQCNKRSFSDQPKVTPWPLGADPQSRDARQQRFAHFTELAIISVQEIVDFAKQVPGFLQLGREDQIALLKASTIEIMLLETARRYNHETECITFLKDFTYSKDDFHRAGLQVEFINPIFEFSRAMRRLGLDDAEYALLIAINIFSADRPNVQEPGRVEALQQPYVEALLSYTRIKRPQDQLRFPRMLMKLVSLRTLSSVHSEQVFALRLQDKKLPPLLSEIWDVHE
# * marks the source's active call; other numbers are inactive results; / = no result given.
SMILES,hcDAF-12 act,ssDAF12 agonist,hgDAF-12 ag,DAX1 inh-1,AHR act,DAX1 inh-2,hgDAF12 ag,LXR ag 2
O=C(NC(=S)NC(CO)c1ccccc1)c1ccc(F)cc1 (stereo not drawn),-3,-2,0,0,5,0,/,/
COc1ccc(CCNC(=O)c2cc(-c3ccco3)on2)cc1OC,-2,-2,14*,-2,4,-2,11*,0
CN(C)C(=O)Cn1cnc2c(cnn2-c2ccc(F)cc2)c1=O,-1,0,-2,1,-1,0,/,/
Cc1ccc(C(c2c(C)nn(-c3ccccc3)c2N)c2c(C)nn(-c3ccccc3)c2N)cc1,0,-1,3,-1,14,0,/,/
Cc1ccc(S(=O)(=O)CCC(=O)Nc2cccc(S(=O)(=O)N3CCCCCC3)c2)cc1,-2,-2,-3,-1,0,-2,/,/
COc1cc(OC)cc(C(=O)O/N=C(\N)c2ccccn2)c1,2,0,13*,/,29,1,13*,0
CC1(C(=O)Nc2ccc3c(c2)OCO3)CCN1C(=O)CCc1cccs1 (stereo not drawn),1,-1,0,/,/,1,/,/
CCN(C(=O)COC(=O)Cc1c[nH]c2ccccc12)c1c(N)n(Cc2ccccc2)c(=O)[nH]c1=O,3,0,-1,-1,23,1,/,/
O=C(NCc1ccccc1)c1cc(-c2cccc(O)c2)on1,0,0,18*,0,11,2,12*,0
O=C(Nc1ccc(NC(=O)c2cccs2)cn1)c1ccccc1,5,0,16*,1,-1,3,15*,1
Cc1ccc(-c2csc(NC(=O)C3=COCCO3)n2)cc1,2,-1,10,1,17,1,/,/
O=C(N/N=C/c1ccccn1)c1cc(-c2cccc3ccccc23)n[nH]1,-1,-1,14*,6.6*,70*,1,-1,0
O=C1c2cccn2CC2Cc3ccccc3N12 (stereo not drawn),6.5*,0,15*,/,/,/,17*,1
CCOC(=O)N1CCN(C(=O)Nc2ccc3nc(C)sc3c2)CC1,1,-1,-1,0,-1,0,/,/
Cc1cc(C)n2nc(SCC(=O)Nc3ccc(O)cc3)nc2n1,-2,-1,15*,0,-3,0,1,0
CCCCN1C(=O)/C(=C/C=C2\SCCN2C)SC1=S,0,0,14*,3,/,3,10,1
C/C(=N\Nc1nccnc1Cl)c1ccc([N+](=O)[O-])cc1,4,1,15*,1,-2,2,2,0
Cc1ccc2c(c1)-c1cc(C)nn1C(c1sccc1C)N2 (stereo not drawn),1,-1,0,0,27,1,/,/
CCCCN1CCc2c([nH]c3ccc(C)cc23)C1=O,4,1,15*,2,-2,3.9*,9,0
COc1ccc(NS(=O)(=O)c2cccc(N/C(=N\S(=O)(=O)c3ccccc3)c3ccc(F)cc3)c2)cc1,-3,-1,-2,-1,2,-1,/,/
